We go through six compounds from PubChem BioAssay.

A short description of assay [1]: sensitizers of A549 cells to miR-34 induction, primary screen, imaging, A549 dox-inducible miR-34, nuclei and caspase counts (AID 1347080;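 active means compounds whose cell count with miR-34 switched on is under 0.7 times the count with it off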). As to conditions: A549 miR-34 inducible, Hoechst nuclei count, 48 h.
Assay [2] is described as follows: JHH-DIPG-1 glioma cell viability, MIPE5.0 library, CellTiter-Glo luminescence, qHTS (AID 1347067; cut-off not given, nearly all actives have AC50 up to about 26 µM;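 further: cells exposed to compound for 48 hours before readout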). Conditions: JHH-DIPG-1 glioma viability, CellTiter-Glo ATP luminescence.
Assay [3] is described as follows: SU-DIPG-XXV glioma cell viability, MIPE5.0 library, qHTS (AID 1347068; cut-off not given, nearly all actives have IC50 up to about 30 µM).
A short description of assay [4]: ovarian cancer cell viability with rucaparib, profiling panel, oncology-focused library, rucaparib conditional (AID 1508598). As to conditions: patient-derived ovarian cancer cells, CellTiter-Glo viability, 144 h, stronger effect = lower value. (In general: In ATP-based viability assays light output follows the ATP content of the culture.)
The nature of assay [5]: viability loss in pontine glioma line – cell-based, SU-DIPG-XXV, MIPE5.0, CellTiter-Glo, qHTS, dose response (AID 1347065; cut-off not given, nearly all actives have AC50 up to about 26 µM;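 further: cells exposed to compound for 48 hours before ATP readout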). As to conditions: CellTiter-Glo ATP luminescence.
The mark [6] stands for this setting: measured here: relative caspase fold change +Dox/-Dox.
Where [7] appears, read: measured here: total cells with miR-34 induction, stronger effect = lower value.
Setting [8] is: measured here: total cells without miR-34 induction.
Where [9] appears, read: stronger effect = lower value, cell number ratio, induced over uninduced.

Usually viability stands for a read-out of living cells in per cent, often relative to untreated cells. The term AC50 denotes the midpoint of the concentration-response curve, whichever way the signal moves.

Inconclusive results are not listed. Calls of active or inactive are those of the source.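 How the source made its calls, unless noted: active means normalized viability below 100% at a tested concentration; inactive means the rest.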

`CCCCCc1cc(O)c2c(c1)OC(C)(C)[C@@H]1CCC(C(=O)O)=CC21` (some centres not stated): the fold change in assay [1] (stronger effect = lower value) is 0.953 (inactive); in assay [1] (setting [6]) it was 1.25. Further, the cell count in assay [1] (setting [7]) worked out at 5920; in assay [1] (setting [8]), 6210.
In the case of `Cc1sc2c(c1C)C(c1ccc(Cl)cc1)=N[C@@H](CC(N)=O)c1nnc(C)n1-2`, the outcome in assay [2] and in assay [3] was inactive. Moreover, the viability in assay [4] (at 0.000305 µM, OCI-C5x cells, with rucaparib 10 µM, 100% = cells with rucaparib alone) was 106% (inactive); in assay [4] (at 0.000305 µM, OCI-C5x cells, without rucaparib), 111% (inactive); in assay [4] (at 0.000305 µM, OCI-P5x cells, with rucaparib 20 µM, 100% = cells with rucaparib alone), 89.8% (active); in assay [4] (at 0.000305 µM, OCI-P5x cells, without rucaparib) it was 93.2% (active); in assay [4] (at 0.00122 µM, OCI-C5x cells, with rucaparib 10 µM, 100% = cells with rucaparib alone), 111% (inactive); in assay [4] (at 0.00122 µM, OCI-C5x cells, without rucaparib) it was 124% (inactive). Moreover, the viability in assay [4] (at 0.00122 µM, OCI-P5x cells, with rucaparib 20 µM, 100% = cells with rucaparib alone) was 100% (inactive); in assay [4] (at 0.00122 µM, OCI-P5x cells, without rucaparib), 96.7% (active); in assay [4] (at 0.00488 µM, OCI-C5x cells, with rucaparib 10 µM, 100% = cells with rucaparib alone) it was 99.7% (active); in assay [4] (at 0.00488 µM, OCI-C5x cells, without rucaparib), 94.7% (active); in assay [4] (at 0.00488 µM, OCI-P5x cells, with rucaparib 20 µM, 100% = cells with rucaparib alone), 97.5% (active); in assay [4] (at 0.00488 µM, OCI-P5x cells, without rucaparib), 97.3% (active). Also, the viability in assay [4] (at 0.0195 µM, OCI-C5x cells, with rucaparib 10 µM, 100% = cells with rucaparib alone) was 64.4% (active); in assay [4] (at 0.0195 µM, OCI-C5x cells, without rucaparib), 66.5% (active); in assay [4] (at 0.0195 µM, OCI-P5x cells, with rucaparib 20 µM, 100% = cells with rucaparib alone), 82.4% (active); in assay [4] (at 0.0195 µM, OCI-P5x cells, without rucaparib) it was 90% (active); in assay [4] (at 0.0781 µM, OCI-C5x cells, with rucaparib 10 µM, 100% = cells with rucaparib alone), 38.4% (active); in assay [4] (at 0.0781 µM, OCI-C5x cells, without rucaparib) it was 48.1% (active). In addition, the viability in assay [4] (at 0.0781 µM, OCI-P5x cells, with rucaparib 20 µM, 100% = cells with rucaparib alone) is 54.9% (active); in assay [4] (at 0.0781 µM, OCI-P5x cells, without rucaparib), 77.6% (active); in assay [4] (at 0.313 µM, OCI-C5x cells, with rucaparib 10 µM, 100% = cells with rucaparib alone), 20.3% (active); in assay [4] (at 0.313 µM, OCI-C5x cells, without rucaparib) it was 29.5% (active); in assay [4] (at 0.313 µM, OCI-P5x cells, with rucaparib 20 µM, 100% = cells with rucaparib alone), 31.5% (active); in assay [4] (at 0.313 µM, OCI-P5x cells, without rucaparib), 66.2% (active). The viability in assay [4] (at 1.25 µM, OCI-C5x cells, with rucaparib 10 µM, 100% = cells with rucaparib alone) was 16.4% (active); in assay [4] (at 1.25 µM, OCI-C5x cells, without rucaparib), 26.3% (active); in assay [4] (at 1.25 µM, OCI-P5x cells, with rucaparib 20 µM, 100% = cells with rucaparib alone), 24% (active); in assay [4] (at 1.25 µM, OCI-P5x cells, without rucaparib), 64.7% (active); in assay [4] (at 5 µM, OCI-C5x cells, with rucaparib 10 µM, 100% = cells with rucaparib alone), 14.7% (active); in assay [4] (at 5 µM, OCI-C5x cells, without rucaparib), 20.8% (active). Besides, the viability was 19% (active) in assay [4] (at 5 µM, OCI-P5x cells, with rucaparib 20 µM, 100% = cells with rucaparib alone) and 56.3% (active) in assay [4] (at 5 µM, OCI-P5x cells, without rucaparib).
Regarding `COc1ccc2cc(C(C#N)OC(=O)OCC3OC3c3ccccc3)ccc2c1` (configuration not stated), the results for the fold change in assay [1] (setting [9]) and in assay [1] (setting [6]) were 0.914 (inactive) and 0.565, respectively. The cell count is 5380 in assay [1] (setting [7]) and 5890 in assay [1] (setting [8]).
The corresponding values for `CCCCC/C=C\C/C=C\C/C=C\C/C=C\CCCC(=O)NCCc1c[nH]c2ccc(O)cc12` are 1 (inactive), 0.653, 5660 and 5630.
The corresponding values for `C=C(C)[C@@H]1CCC(C)=C[C@H]1c1c(O)cc(O)cc1CCCCC` are 0.914 (inactive), 1.35, 5030 and 5500.
For the compound `C[C@H](Nc1ncnc2nc[nH]c12)c1nc2ccc(F)cc2c(=O)n1-c1ccccc1`, the AC50 in assay [5] is 14.8 µM (active). The compound was classed as inactive in assay [3].
